In PubChem BioAssay one finds composite z-score and z-score data, which are given here for nine molecules.

Assay [1] is described as follows: binders of probe aFSTL3 on microarray, primary screen, stem cell growth factor project, biochemical, small-molecule microarray, fluorescence 635/667 (AID 1064).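 Note: measures binding of the biotinylated anti-FSTL3 antibody to printed compounds.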 The following applies: higher = more signal.
A short description of assay [2]: binders from COS7 lysate, DM2A8 probe, primary screen, torsin A project, cell lysate, small-molecule microarray, fluorescence 635/667 (AID 1065). The following applies: higher = more signal, COS7 lysate expressing mutant human TOR1A.
Assay [3] in a line: binders of probe aFGF2 on microarray, primary screen, stem cell growth factor project, biochemical, small-molecule microarray, fluorescence 635/667 (AID 1067).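 Note: measures binding of biotinylated aFGF2 protein to printed compounds on slides; z-score merges feature fluorescence and signal-to-noise across triplicate slides.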 The following applies: higher = more signal.
Assay [4] can be described thus: binders of probe aFGF10 on microarray, primary screen, stem cell growth factor project, biochemical, small-molecule microarray, fluorescence 635/667 (AID 1071).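 Note: score merges 667 nm spot intensity and signal to noise from triplicate slides.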 The following applies: higher = more signal.
For assay [5], the target named is Neurogenic locus notch homolog protein 2 (Homo sapiens) (UniProt Q04721). Briefly: Notch2 binders on small-molecule microarrays, primary screen, biochemical, small-molecule microarray, 635 nm fluorescence, stem cell growth factors (AID 1073). Conditions: Notch2 binding, higher = more signal.
Assay [6] deals with Pro-neuregulin-1, membrane-bound isoform (Homo sapiens) (UniProt Q02297). The assay can be described thus: NRG1 binders on small-molecule microarrays, primary screen, psychiatric disease protein project, biochemical, small-molecule microarray, fluorescence 635/667 (AID 1075).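 Note: score combines 667 nm spot fluorescence with signal to noise.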 The following applies: NRG1 binding, 635 nm fluorescence, higher = more signal.
Assay [7] relates to Neuregulin-1 EGF-like domain. The assay can be described thus: binders of neuregulin-1 EGF-like domain, primary screen, biochemical, small-molecule microarray, 635 nm fluorescence (AID 1081).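 Note: binding of the protein to compounds printed on small-molecule microarray slides.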 Conditions: small-molecule microarray binding, higher = more signal.
Assay [8] in a line: FRG1 promoter luciferase signal modulators, primary screen, FRG1 inhibition for FSHD, cell-based, C2C12 myotubes, firefly/Renilla luciferase, luminescence (AID 1084). The following applies: higher = more signal, called active from +8 up or from −8 down.
Assay [9] can be described thus: binders of probe aFST on microarray, primary screen, stem cell growth factor project, biochemical, small-molecule microarray, fluorescence 635/667 (AID 1086).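 Note: score merges 667 nm fluorescence with signal-to-noise of each printed compound spot.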 The following applies: higher = more signal.
Assay [10] can be described thus: binders of probe aHhip on microarray, primary screen, stem cell growth factor project, biochemical, small-molecule microarray, fluorescence 635/667 (AID 1087).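 Note: score merges spot fluorescence at 667nm with spot signal to noise ratio.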 The following applies: higher = more signal.
The test system of assay [11] is PRMT1 (protein arginine N-methyltransferase 1). Briefly: PRMT1 binders on small-molecule microarrays, primary screen, biochemical, small-molecule microarray, 635 nm fluorescence (AID 1088).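 Note: binding of Prmt1 protein to compounds spotted on small-molecule microarray slides.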 The following applies: small-molecule microarray binding, higher = more signal.
A short description of assay [12]: yeast growth modulation, basal conditions, primary screen, YJM789 clinical isolate, OD600, 24 h (AID 1089).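 Note: growth of clinical yeast isolate S. cerevisiae YJM 789 seeded 1000 cells per well; test concentration not given here.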 Conditions: S. cerevisiae YJM789 growth, higher = more signal, called active from +8 up or from −8 down.
A short description of assay [13]: fission yeast growth modulation, primary screen, strain 972, OD600, 24 h, no modulator (AID 1090).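 Note: basal condition with compound alone and no growth modifier present; test concentration not given here.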 Conditions: S. pombe 972 growth, higher = more signal, called active from +8 up or from −8 down.
Assay [14] in a line: S. cerevisiae growth modulation with rapamycin, primary screen, strain BY4716, OD600, 96 h (AID 1091). Note: test concentration not given here. Conditions: higher = more signal, called active from +8 up or from −8 down.
Assay [15] has as its target Torsin-1A-interacting protein 2 (Homo sapiens) (UniProt Q8NFQ8). Briefly: LULL1 binders on small-molecule microarray, primary screen, cell lysate, human LULL1 lysate, 635/667 nm fluorescence (AID 1092).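 Note: probe is lysate of COS7 cells overexpressing human LULL1; score merges per-feature 667 nm fluorescence with signal-to-noise.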 The following applies: hLULL1 lysate binding, 635 nm fluorescence, higher = more signal.
Assay [16] in a line: E. coli growth modulation, two-sided OD650, primary screen, E. coli filamentation project, strain DRC41, 24 h (AID 1093).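 Note: MC1000 strain lacking acrAB efflux and sulA so SOS filamentation is blocked; test concentration not given here.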 The following applies: OD650, 24 h, higher = more signal, called active from +8 up or from −8 down.
A short description of assay [17]: small-molecule microarray binders of probe aLefty2, primary screen, biochemical, biotinylated probe, 635/667 nm fluorescence (AID 1094).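 Note: score merges spot fluorescence near 667 nm with spot signal-to-noise ratio.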 The following applies: higher = more signal.
Assay [18] concerns Noggin (protein binding on small-molecule microarray). Briefly: Noggin binders on small-molecule microarray, primary screen, biochemical, 635/667 nm fluorescence (AID 1095).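 Note: score merges 667 nm feature fluorescence with signal to noise over triplicate slides.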 The following applies: 635 nm fluorescence, higher = more signal.
The target of assay [19] is Neurogenic locus notch homolog protein 3 (Homo sapiens) (UniProt Q9UM47). Briefly: NOTCH3 binders on small-molecule microarray, primary screen, biochemical, 635/667 nm fluorescence (AID 1096). Conditions: NOTCH3 binding, 635 nm fluorescence, higher = more signal.
Assay [20] in a line: small-molecule microarray binders of probe aEGFR, primary screen, biochemical, biotinylated probe, 635/667 nm fluorescence (AID 1097).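 Note: probe is a biotinylated anti-EGFR antibody binding compounds printed on slides; score combines fluorescence near 667 nm and signal to noise of each spot.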 The following applies: higher = more signal.

Each structure is given as a SMILES string. The source made the active and inactive calls.

Sequence of Torsin-1A-interacting protein 2 (Homo sapiens) (Q8NFQ8 whole entry, looked up): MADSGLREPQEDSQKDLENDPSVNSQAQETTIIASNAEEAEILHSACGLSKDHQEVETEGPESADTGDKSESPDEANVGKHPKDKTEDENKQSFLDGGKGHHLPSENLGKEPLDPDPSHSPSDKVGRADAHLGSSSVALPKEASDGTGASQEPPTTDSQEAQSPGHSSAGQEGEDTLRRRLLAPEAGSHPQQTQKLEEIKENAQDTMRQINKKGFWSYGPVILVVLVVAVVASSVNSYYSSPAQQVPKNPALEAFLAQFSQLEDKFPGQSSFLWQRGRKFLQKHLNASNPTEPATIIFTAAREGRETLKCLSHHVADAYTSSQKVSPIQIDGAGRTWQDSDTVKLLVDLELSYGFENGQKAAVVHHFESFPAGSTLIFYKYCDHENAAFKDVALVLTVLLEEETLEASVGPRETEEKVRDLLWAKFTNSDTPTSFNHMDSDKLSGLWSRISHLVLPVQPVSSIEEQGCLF
Sequence of Pro-neuregulin-1, membrane-bound isoform (Homo sapiens) (Q02297 whole entry, looked up, the tested form may be a part, canonical isoform): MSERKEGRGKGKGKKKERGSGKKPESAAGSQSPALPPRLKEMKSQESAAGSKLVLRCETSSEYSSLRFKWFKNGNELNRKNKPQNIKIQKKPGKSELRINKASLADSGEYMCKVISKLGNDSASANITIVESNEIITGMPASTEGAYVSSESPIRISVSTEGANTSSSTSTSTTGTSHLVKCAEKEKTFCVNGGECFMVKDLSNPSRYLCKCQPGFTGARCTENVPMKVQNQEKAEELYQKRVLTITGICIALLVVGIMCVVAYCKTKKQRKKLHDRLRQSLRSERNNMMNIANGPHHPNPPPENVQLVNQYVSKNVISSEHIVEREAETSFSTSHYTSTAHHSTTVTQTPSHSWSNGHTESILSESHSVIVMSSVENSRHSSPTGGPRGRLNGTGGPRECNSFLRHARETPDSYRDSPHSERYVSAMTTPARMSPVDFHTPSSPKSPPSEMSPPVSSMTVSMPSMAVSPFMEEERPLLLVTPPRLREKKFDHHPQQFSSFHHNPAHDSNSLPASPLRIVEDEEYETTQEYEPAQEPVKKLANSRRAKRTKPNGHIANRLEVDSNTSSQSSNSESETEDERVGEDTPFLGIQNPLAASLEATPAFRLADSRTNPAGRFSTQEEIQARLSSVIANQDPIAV
Sequence of Neurogenic locus notch homolog protein 2 (Homo sapiens) (Q04721 whole entry, looked up, canonical isoform): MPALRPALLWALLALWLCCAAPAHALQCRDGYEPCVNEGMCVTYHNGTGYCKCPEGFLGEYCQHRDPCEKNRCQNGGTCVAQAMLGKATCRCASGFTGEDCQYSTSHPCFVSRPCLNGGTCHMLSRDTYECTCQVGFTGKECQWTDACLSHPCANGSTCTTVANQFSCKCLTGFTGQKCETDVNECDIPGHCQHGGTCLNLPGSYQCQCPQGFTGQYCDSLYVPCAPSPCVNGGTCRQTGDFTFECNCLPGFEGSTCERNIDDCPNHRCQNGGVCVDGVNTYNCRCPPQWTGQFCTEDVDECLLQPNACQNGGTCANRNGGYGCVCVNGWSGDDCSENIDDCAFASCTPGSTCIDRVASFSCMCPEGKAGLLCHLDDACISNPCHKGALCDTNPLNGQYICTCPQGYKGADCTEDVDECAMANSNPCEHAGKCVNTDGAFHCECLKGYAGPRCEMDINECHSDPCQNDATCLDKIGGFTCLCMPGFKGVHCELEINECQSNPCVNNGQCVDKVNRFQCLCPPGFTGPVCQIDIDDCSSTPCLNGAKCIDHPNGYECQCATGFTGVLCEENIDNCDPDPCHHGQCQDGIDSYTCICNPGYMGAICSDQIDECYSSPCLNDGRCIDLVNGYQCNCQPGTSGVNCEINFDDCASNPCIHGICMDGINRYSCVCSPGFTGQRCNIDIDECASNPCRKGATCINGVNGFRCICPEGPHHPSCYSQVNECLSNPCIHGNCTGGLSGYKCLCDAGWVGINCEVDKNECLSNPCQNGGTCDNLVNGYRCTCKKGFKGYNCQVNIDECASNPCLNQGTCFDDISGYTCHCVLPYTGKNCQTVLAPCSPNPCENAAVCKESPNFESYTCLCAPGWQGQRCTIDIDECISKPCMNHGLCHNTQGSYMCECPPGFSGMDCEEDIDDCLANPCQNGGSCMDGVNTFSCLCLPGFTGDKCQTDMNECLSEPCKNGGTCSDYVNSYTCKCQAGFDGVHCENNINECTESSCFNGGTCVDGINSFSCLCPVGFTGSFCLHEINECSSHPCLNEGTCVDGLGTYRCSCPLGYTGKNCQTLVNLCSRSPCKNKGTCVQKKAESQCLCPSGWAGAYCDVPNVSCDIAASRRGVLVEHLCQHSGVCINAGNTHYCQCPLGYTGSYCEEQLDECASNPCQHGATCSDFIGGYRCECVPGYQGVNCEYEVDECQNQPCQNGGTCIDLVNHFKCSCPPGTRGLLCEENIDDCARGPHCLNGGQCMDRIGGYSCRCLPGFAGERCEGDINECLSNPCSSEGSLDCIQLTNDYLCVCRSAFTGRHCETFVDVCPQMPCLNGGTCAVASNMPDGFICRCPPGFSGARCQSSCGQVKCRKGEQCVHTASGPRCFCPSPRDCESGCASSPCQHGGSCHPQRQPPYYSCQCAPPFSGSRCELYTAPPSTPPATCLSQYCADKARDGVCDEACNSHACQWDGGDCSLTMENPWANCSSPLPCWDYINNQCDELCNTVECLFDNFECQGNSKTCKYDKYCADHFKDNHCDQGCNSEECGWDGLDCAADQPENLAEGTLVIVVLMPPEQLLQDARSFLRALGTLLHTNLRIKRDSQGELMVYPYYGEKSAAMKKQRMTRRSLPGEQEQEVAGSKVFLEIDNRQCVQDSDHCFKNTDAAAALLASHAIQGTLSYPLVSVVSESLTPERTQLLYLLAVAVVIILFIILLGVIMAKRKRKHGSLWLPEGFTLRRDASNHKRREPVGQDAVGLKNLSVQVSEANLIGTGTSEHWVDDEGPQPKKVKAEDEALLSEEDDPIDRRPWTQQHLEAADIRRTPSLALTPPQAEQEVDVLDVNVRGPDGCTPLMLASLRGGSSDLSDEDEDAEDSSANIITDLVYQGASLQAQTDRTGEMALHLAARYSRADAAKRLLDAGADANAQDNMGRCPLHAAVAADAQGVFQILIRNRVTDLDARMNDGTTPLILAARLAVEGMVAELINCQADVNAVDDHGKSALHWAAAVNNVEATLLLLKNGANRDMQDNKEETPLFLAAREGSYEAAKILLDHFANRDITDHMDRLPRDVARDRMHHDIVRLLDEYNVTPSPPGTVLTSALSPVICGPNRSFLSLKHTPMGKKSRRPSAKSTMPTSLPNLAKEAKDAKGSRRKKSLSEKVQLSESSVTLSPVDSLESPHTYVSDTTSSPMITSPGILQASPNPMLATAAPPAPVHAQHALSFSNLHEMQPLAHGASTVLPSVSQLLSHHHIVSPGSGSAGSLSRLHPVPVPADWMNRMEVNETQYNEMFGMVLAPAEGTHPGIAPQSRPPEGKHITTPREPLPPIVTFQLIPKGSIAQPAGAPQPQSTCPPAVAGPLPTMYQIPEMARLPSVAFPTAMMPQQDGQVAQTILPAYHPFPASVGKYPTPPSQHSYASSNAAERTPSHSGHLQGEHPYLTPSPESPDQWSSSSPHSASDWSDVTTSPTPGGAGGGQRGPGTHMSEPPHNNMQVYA

Consider `C=CCN1Cc2ccccc2C[C@]2(N=C(c3ccc(OCCCO)cc3)O[C@@H]2c2ccccc2)C1=O`, for which the composite z-score in assay [1] was 0.211; in assay [2], 0.363; in [3], -0.0883; in assay [4], -0.147; in assay [5], 0.977; in assay [6], 0.414. Moreover, the composite z-score in [7] was determined as 1.35; in [9] it was 0.607; in [10] it was 0.0722; in [11], 1.56; in assay [15] it was 3.27; in assay [17], 0.129. Further, the composite z-score in assay [18] is 0.824; in assay [19] it was 1.07; in assay [20], -0.0455. Besides, the z-score was -3.57 (inactive) in assay [8]; -6.17 (inactive) in assay [12]; -9.52 (active) in assay [13]; 0.272 (inactive) in assay [14]; 1.49 (inactive) in assay [16].
As for `COc1ccc([Si](C)(C)[C@@H]2[C@@H](CC(=O)N3Cc4ccccc4C[C@H]3CO)O[C@]3(C(=O)N(Cc4cccc(N5C(=O)COc6ccccc65)c4)c4ccccc43)[C@H]2C)cc1`, the composite z-score is -0.562 in assay [1]; 0.608 in [2]; -0.1 in assay [3]; 0.41 in assay [4]; 0.244 in assay [5]; 1.57 in assay [6]. Besides, the composite z-score in [7] is 0.725; in [9], 0.0559; in assay [10], -0.451; in assay [11], 1.49; in assay [15], 1.25; in [17], -0.15. Moreover, the composite z-score in assay [18] was 0.812; in assay [19], 1.14; in assay [20] it was -0.0981. Besides, the z-score in assay [8] is -2.29 (inactive); in assay [12], -1.38 (inactive); in assay [13], 0.553 (inactive); in assay [14] it was 3.67 (inactive); in [16] it was 2.33 (inactive).
Regarding `O=C1OCC=C[C@H]2OC34C=CCN(Cc5ccccc5)C(=O)[C@H]3N(CCCO)C(=O)[C@@H]4[C@@H]12` (stereo not given in full), the composite z-score in assay [1] is 0.646; in assay [2], -0.815; in assay [3] it was 0.0661; in assay [4], -0.17; in assay [5] it was -0.286; in assay [6], 2.42. In addition, the composite z-score in assay [7] stood at 1.42; in assay [9], 0.245; in assay [10] it was 0.902; in [11], 0.733; in assay [15], 3.71; in assay [17], 0.694. Further, the composite z-score in assay [18] was 0.319; in assay [19] it was 0.288; in [20], -0.0703. Also, the z-score in [8] is 0.0735 (inactive); in assay [12], 0.393 (inactive); in assay [13], -0.885 (inactive); in [14], -0.38 (inactive); in [16], 2.76 (inactive).
For the molecule `CC(C)(C)OC(=O)CC[C@@]1(C(=O)N2CCOCC2)N=C(c2ccc(OCCCO)cc2)O[C@@H]1c1ccccc1N=[N+]=[N-]`, the composite z-score came to 0.0033 in assay [1]; 1.13 in [2]; 0.213 in assay [3]; 0.883 in assay [4]; 1.43 in [5]; 1.75 in assay [6]. Moreover, the composite z-score in [7] came out at 1.29; in assay [9], 1.57; in assay [10] it was 0.142; in assay [11], 1.53; in assay [15] it was 3.67; in assay [17], 0.0769. Also, the composite z-score was found to be 0.952 in assay [18], 1.06 in assay [19] and 0.127 in assay [20]. In addition, the z-score in [8] was 0.97 (inactive); in assay [12], 0.501 (inactive); in assay [13], -0.165 (inactive); in [14], 0.404 (inactive); in [16], 1.29 (inactive).
`O=C1[C@H]2C=C(Br)[C@H](C[C@@H]2OCCOCCO)[C@@]12CO2`: the composite z-score is 0.0321 in [1]; -0.0798 in assay [2]; -0.103 in assay [3]; 0.373 in assay [4]; 0.473 in assay [5]; -0.151 in assay [6]. The composite z-score in assay [7] was 0.437; in assay [9], 0.0751; in assay [10], -0.0994; in assay [11], -0.223; in assay [15], 0.0385; in assay [17], -0.111. The composite z-score in assay [18] was 0.595; in assay [19], 0.235; in assay [20], 0.0974. The z-score was -0.0763 (inactive) in assay [8]; 0.85 (inactive) in assay [12]; 0.397 (inactive) in assay [13]; 1.19 (inactive) in assay [14]; -0.922 (inactive) in [16].
As for `C=C[C@H](OC)[C@@H](OC(=O)Nc1ccc(SC)cc1)c1ccc(OCCO)cc1`, the composite z-score is 0.0168 in [1]; 0.594 in assay [2]; -0.0307 in assay [3]; 0.778 in [4]; -0.21 in [5]; 0.121 in [6]. Besides, the composite z-score is 1.41 in assay [7]; -0.0503 in assay [9]; -0.249 in assay [10]; 1.15 in assay [11]; 2.67 in assay [15]; -0.0478 in assay [17]. In addition, the composite z-score was -0.555 in [18], -0.179 in [19] and 0.507 in [20]. Moreover, the z-score is 5.3 (inactive) in assay [8]; 0.458 (inactive) in [12]; -0.339 (inactive) in assay [13]; 0.513 (inactive) in assay [14]; 1.15 (inactive) in assay [16].
On to `C[N+](C)(C)CCCC[C@@H]1NC(=O)[C@@H]2C[C@H](C(=O)NCCCCCCNC(=O)CS)[C@H](c3cccc(OCCO)c3)N2C1=O`, for which the composite z-score in assay [1] is -0.145; in [2], 0.976; in [3], -0.132; in assay [4] it was -0.459; in assay [5], -0.395; in assay [6] it was 0.612. Further, the composite z-score is 1.36 in assay [7]; -0.713 in assay [9]; -0.0193 in assay [10]; 1.12 in assay [11]; 1.09 in assay [15]; -0.21 in assay [17]. The values for the composite z-score in assay [18], in assay [19] and in [20] were 1.84, -0.0644 and -0.233, respectively. The z-score in [8] is -0.944 (inactive); in assay [12], -1.33 (inactive); in assay [13], -0.333 (inactive); in assay [14], -0.485 (inactive); in assay [16] it was -0.102 (inactive).
Take `CN(C)CCCC[C@@H]1NC(=O)[C@@H]2C[C@H](C(=O)NCc3ccc(F)cc3)[C@H](c3cccc(OCCO)c3)N2C1=O`: the composite z-score in [1] was -0.173; in assay [2] it was -0.114; in assay [3], -0.0707; in assay [4] it was 0.738; in [5], -0.252; in assay [6] it was 0.617. For the same molecule, the composite z-score in assay [7] is 1.02; in assay [9], 0.202; in assay [10], -0.41; in [11], 1.55; in assay [15], 2.96; in [17] it was 0.823. Further, the composite z-score in [18] was 1.97; in assay [19], 1.11; in [20], -0.0953. Moreover, the z-score is 1.36 (inactive) in assay [8]; -0.65 (inactive) in assay [12]; -1.41 (inactive) in assay [13]; -0.663 (inactive) in [14]; -0.0129 (inactive) in assay [16].
Take `Cc1ccccc1/C=C/C=O`: the composite z-score in [1] is -0.162; in [2], -0.623; in assay [3], -0.135; in assay [4], -0.0909; in assay [5], -1.09; in [6] it was -0.628. The composite z-score in [7] is -0.631; in assay [9], -0.127; in [10] it was 0.0957; in [11], -1.47; in [15] it was -0.672; in assay [17], -0.13. Further, the composite z-score in assay [18] is -0.13; in assay [19] it was -1.63; in assay [20], -0.307. In addition, the z-score is 0.258 (inactive) in assay [8]; -1.01 (inactive) in assay [12]; -3.42 (inactive) in assay [13]; -0.402 (inactive) in [14]; 0.35 (inactive) in [16].
